Data from PubChem BioAssay (NCATS).
Values joined by “and” are separate entries in the source; they are usually repeats but may differ in a detail not shown here. Equal values may be shown once. Inconclusive results are not listed. Active and inactive are the calls of the source. Unless noted, calls come from the whole dose curve; as a rule, active = well fitted curve in the direction sought with a large enough effect; inconclusive = small, poorly fitted or top-dose-only effect, or another doubt; inactive = no such curve, though single readings can be large; an effect the other way counts as inactive or inconclusive. Where a SMILES comes first, the peptide text is derived from it.

Assays:
[1] = Cell Viability - BJ (AID 421; calls by dose curve;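 note: potency is the fitted concentration of half-maximal effect; cells exposed to compound for 40 hours at 37 °C before readout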); details: BJ fibroblast viability, qHTS
In short: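 Cytotoxicity as drop in intracellular ATP (CellTiter-Glo, 20 min RT) after 40 hr compound exposure of BJ fibroblasts at 37 °C. Titrations scaled between DMSO and 100 uM tamoxifen, Hill-fitted for AC50.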

[2] = Cell Viability - Jurkat (AID 426;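 active = dose-dependent loss of cell ATP signal giving a full or clear fitted curve, ranked by lower potency value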;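 note: potency is the fitted concentration of half-maximal effect; cells exposed to compound for 40 hours at 37 °C before ATP read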); details: qHTS
In short: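 Cells of the human T-cell leukemia line Jurkat (E6-1) are seeded at 5000 per well, treated with compound across a concentration range for 40 hours at 37 °C, then lysed with CellTiter-Glo; luminescence reports ATP.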

[3] = Cell Viability - MRC5 (AID 434; calls by dose curve;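 note: potency is the fitted concentration of half-maximal effect; potency reflects cytotoxicity seen as loss of intracellular ATP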); details: MRC5 lung fibroblast viability, qHTS
In short: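 Decrease in intracellular ATP, quantified by luciferase light output, reflects compound toxicity toward MRC5 cells exposed for 40 hr in complete culture medium. Concentration-response curves, scaled between DMSO and 100 uM tamoxifen, gave AC50 values.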

[4] = Cell Viability - SK-N-SH (AID 435; calls by dose curve;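 note: potency is the fitted concentration of half-maximal effect; compound exposure lasted 40 h at 37 °C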); details: SK-N-SH neuroblastoma cell viability qHTS
In short: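 Luminescent ATP signal served as the viability read-out after 40 hours of compound treatment of human neuroblastoma SK-N-SH cells. Concentration-response data, scaled between DMSO and 100 uM tamoxifen, gave AC50 values by standard Hill modeling.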

[5] = biological target: Mitogen-activated protein kinase 10 (Mus musculus) (UniProt Q61831); test: JNK3 AlphaScreen Assay (AID 530; active = well fitted curve in either direction with a large enough effect, not every such curve was filed as active;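 note: kinase came from lysate of stimulated human HepG2 cells; signal reports phosphorylation of biotinylated GST-cJun 1-79 at Ser73 with 10 µM ATP; % is set by controls: 0 for no effect and ±100 for the full control effect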); details: JNK3 lysate, c-Jun phosphorylation; series mostly up to 57.1 µM
In short: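 Phosphorylation of biotinylated GST-cJun(1-79) at Ser73 is measured by AlphaScreen proximity luminescence. Enzyme is JNK3 in HepG2 lysates activated with interleukin-1beta and tumor necrosis factor alpha; ATP is 10 uM final.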

[6] = Cell Viability - Renal Proximal Tubule (AID 545); details: renal proximal tubule cells viability; activity change, negative = cytotoxicity: at 91.7 µM (top of the series) unless noted; note: nearly all actives have a fitted effect of over 40% in size; note: potency is the fitted concentration of half-maximal effect;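 for activity change, negative = cytotoxicity: 0% = DMSO only and -100% = 100 µM tamoxifen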
In short: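 Luminescent ATP signal (CellTiter-Glo) served as the viability read-out after 40 hr compound exposure of freshly isolated rat proximal tubule cells at 37 °C. Concentration-dependent ATP loss was fitted with the Hill equation to give AC50.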

[7] = Cellular Toxicity (caspase-3) HUV-EC-C (AID 656); details: HUV-EC-C cells, caspase-3 activation (apoptosis), vehicle = 0, 100 µM tamoxifen = 100%; series mostly up to 92.2 µM;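 note: 0% = DMSO basal and 100% = 100 µM tamoxifen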
In short: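 qHTS; HUV-EC-C, 1000 cells/well; 5 hr settle, 16 hr cmpd, 37°C; Caspase-Glo 3/7, 20 min RT; luminescence. Norm: DMSO = 0%, tamoxifen 100 uM = 100%. Hill-fit AC50.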

[8] = Cellular Toxicity (caspase-3) N2a (AID 665); details: N2a cells, luminescence, normalized: DMSO 0%, 10 µM staurosporine 100%; series mostly up to 92.2 µM;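 note: compound exposure lasted 16 h at 37 °C before readout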
In short: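 Caspase-3/7 activation, measured as increased luminescence from aminoluciferin release, is quantified in mouse N2a cells exposed to compounds for 16 h. Values are normalized to DMSO and 10 uM staurosporine, with AC50 derived by Hill modelling.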

[9] = Cellular Toxicity (caspase-3) Renal Proximal Tubule (AID 667); details: renal proximal tubule cells; at 91.7 µM (top of the series) unless noted;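 note: cells exposed to compound for 16 hours at 37 °C before detection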
In short: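 AC50 derived by standard Hill fit of concentration-response data, normalized between DMSO basal and 10 uM staurosporine as 100% stimulation. Cells: primary rat kidney proximal tubule, 16 h treatment at 37 °C.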

[10] = MultiTox-Fluor Cytotoxicity Assay - LYMP1-003 - Live Cells (AID 962); details: LYMP1-003 lymphoblastoid cells, MultiTox-Fluor live-cell protease fluorescence; series mostly up to 92.2 µM; note: potency is the fitted concentration of half-maximal effect
In short: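 Acute cytotoxicity is scored as a drop in live-cell protease activity in human lymphoblastoid LYMP1-003 cells after 16 hr compound exposure at 37 C. AC50 values come from Hill-equation modelling of concentration-response data.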

[11] = Cell Viability - LYMP2-003 (AID 965); details: LYMP2-003 lymphoblastoid cell viability; series mostly up to 92.2 µM;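 note: cells exposed to compounds for 24 h before reading; nearly all actives have a fitted effect of over 50% in size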; note: potency is the fitted concentration of half-maximal effect;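 for activity change, negative = cytotoxicity: 0% = DMSO only and full effect = 92 µM tetraoctylammonium bromide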
In short: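 Seed 2500 lymphoblastoid cells/well; incubate 5 hr, 37 C; add compounds; incubate 24 hr, 37 C; add CellTiter-Glo, 30 min RT; read luminescence. AC50 from Hill fit.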

[12] = Cell Viability - LYMP2-008 (AID 980); details: LYMP2-008 lymphoblastoid cell viability, qHTS; series mostly up to 92.2 µM; note: nearly all actives have a fitted effect of over 60% in size; note: potency is the fitted concentration of half-maximal effect;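 for activity change, negative = cytotoxicity: cells exposed to compound for 24 h at 37 °C; % is set by controls: 0 for no effect and ±100 for the full control effect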
In short: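 Cells seeded at 2500/well and rested 5 hr at 37 C; compounds added over a concentration range and incubated 24 hr at 37 C; CellTiter-Glo added, 30 min at room temperature; luminescence read and AC50 fitted with Hill model.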

[13] = qHTS assay for environmental chemicals that activate the Aryl hydrocarbon Receptor (AhR) signaling pathway (AID 651777); details: 1A2-DRE human hepatoma cells, luciferase, 24 h; activation: hits give high values; note: nearly all actives have a fitted effect of over 15% in size; note: potency is the fitted concentration of half-maximal effect; for activation: % of control where 0% means no effect
In short: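 Stable CYP1A2 promoter/DRE-luciferase human hepatoma line treated 24 hr; One-Glo luminescence, 30 min RT.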

[14] = biological target: Peroxisome proliferator-activated receptor alpha (Homo sapiens) (UniProt Q07869); test: qHTS assay for small molecule agonists of the peroxisome proliferator-activated receptor alpha (PPARalpha) signaling pathway (AID 651778); details: PathHunter PPARalpha complementation, chemiluminescence, 6 h; max response: hits give high values; note: % of control where 0% means no effect
Sequence of Peroxisome proliferator-activated receptor alpha (Homo sapiens) (Q07869 whole entry, looked up): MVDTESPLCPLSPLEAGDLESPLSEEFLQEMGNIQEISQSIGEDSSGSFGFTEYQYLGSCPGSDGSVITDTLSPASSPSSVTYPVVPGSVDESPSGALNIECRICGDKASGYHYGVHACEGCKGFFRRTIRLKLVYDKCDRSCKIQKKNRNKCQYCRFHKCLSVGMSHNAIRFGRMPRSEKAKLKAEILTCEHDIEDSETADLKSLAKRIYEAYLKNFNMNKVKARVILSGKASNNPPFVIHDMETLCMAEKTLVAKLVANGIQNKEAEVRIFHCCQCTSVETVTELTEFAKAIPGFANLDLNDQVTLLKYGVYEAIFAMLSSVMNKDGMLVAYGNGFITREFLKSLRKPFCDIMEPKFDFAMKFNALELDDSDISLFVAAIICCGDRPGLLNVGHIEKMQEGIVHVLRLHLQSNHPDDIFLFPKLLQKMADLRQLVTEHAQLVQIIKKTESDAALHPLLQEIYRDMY
In short: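 Cells plated at 2,000/well and held overnight at 37 C, 5% CO2, then compound added by pin tool for 6 hr; after PathHunter detection reagent and 60 min at room temperature, chemiluminescence from enzyme complementation was read.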

[15] = qHTS assay for small molecule agonists of the antioxidant response element (ARE) signaling pathway measured by Nrf2-dependant transcriptional activity - cell viability counter screen (AID 720653; active = well fitted curve in the direction sought with a large enough effect in the repeat runs; an effect the other way counts as inactive or inconclusive; note: % is set by controls: 0 for no effect and ±100 for the full control effect); details: ARE-bla HepG2 viability, CellTiter-Glo ATP luminescence, 16 h; max response: hits give low values
In short: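 ARE-bla HepG2 cells (2,000/well) rested 5 hrs at 37C/5% CO2, then exposed to compounds in DMSO for 16 hrs. Viability was read in the same wells as intracellular ATP by luminescence, 30 min at room temperature after reagent addition.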

[16] = Cell Viability - Hek293 (AID 427;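 active = compounds whose dose-response curve shows a full or clear partial loss of cell viability, called from curve shape rather than a numeric limit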;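 note: potency is the fitted concentration of half-maximal effect; cells exposed to compound for 40 hours at 37 °C before reading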); details: qHTS
In short: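 Luminescent ATP content (CellTiter-Glo, 20 min at room temperature) was measured after a 40 hr, 37 °C compound exposure of HEK293 cells. AC50 values came from Hill-equation fits of qHTS concentration-response data normalized to DMSO and 100 uM tamoxifen.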

[17] = biological target: Glucocorticoid receptor (Homo sapiens) (UniProt P04150); test: GR-GFP Redistribution (AID 450;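 active = compounds whose dose series gives a full or clear partial fitted curve of increased nuclear translocation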; note: potency is the fitted concentration of half-maximal effect); details: U2OS GR-GFP nuclear translocation, laser cytometry, 2 h
Sequence of Glucocorticoid receptor (Homo sapiens) (P04150 whole entry, looked up): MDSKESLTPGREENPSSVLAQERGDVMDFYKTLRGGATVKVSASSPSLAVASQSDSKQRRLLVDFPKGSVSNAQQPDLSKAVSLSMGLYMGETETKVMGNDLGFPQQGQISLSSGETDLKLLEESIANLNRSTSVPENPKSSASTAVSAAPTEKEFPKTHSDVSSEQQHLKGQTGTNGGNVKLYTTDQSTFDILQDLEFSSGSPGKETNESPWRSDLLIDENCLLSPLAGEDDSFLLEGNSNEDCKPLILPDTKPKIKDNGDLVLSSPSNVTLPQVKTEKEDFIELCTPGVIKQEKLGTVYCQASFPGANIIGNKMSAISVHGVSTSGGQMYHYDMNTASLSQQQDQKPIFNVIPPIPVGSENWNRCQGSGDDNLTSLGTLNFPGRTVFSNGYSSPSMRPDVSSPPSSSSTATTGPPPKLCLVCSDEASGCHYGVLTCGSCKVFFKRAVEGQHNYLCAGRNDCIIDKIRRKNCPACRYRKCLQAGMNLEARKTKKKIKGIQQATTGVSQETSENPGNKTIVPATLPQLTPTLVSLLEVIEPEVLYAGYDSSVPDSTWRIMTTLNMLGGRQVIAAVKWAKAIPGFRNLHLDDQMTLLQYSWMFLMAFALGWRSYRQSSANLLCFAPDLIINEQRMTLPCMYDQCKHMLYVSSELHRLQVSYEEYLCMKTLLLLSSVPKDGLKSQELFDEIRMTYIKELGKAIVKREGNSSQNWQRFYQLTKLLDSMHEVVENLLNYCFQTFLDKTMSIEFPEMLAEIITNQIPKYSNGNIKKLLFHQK

COP(=O)(OC)O/C(=C\Cl)c1cc(Cl)c(Cl)cc1Cl
active: Potency [2] 32.2 µM | Potency [4] 33.5 µM
inactive: Potency [1] > 92 µM | Potency [3] > 92 µM | outcome [5] | Potency [6] | outcome [7] | outcome [8] | caspase-3 activation [9] 2.58% [at 91.7 µM, primary cells freshly taken from rat, solvent-only wells 0%, staurosporine 100%] | Potency [10] | Potency [11] | Potency [12] | activation [13] 0.406% | max response [14] -3% | max response [15] -14.8%

O=[N+]([O-])C(Br)Br
inactive: Potency [16] > 92 µM | Potency [6] | outcome [7] | outcome [8] | caspase-3 activation [9] 2.88% | Potency [10] | activation [13] 1.61% | max response [14] -3.58% | max response [15] -11.4%
active: Potency [2] 24.4 µM | Potency [11] 25.1 µM | Potency [12] 12.6 µM

Oc1c(Cl)cc(Cl)cc1Cl
inactive: Potency [1] > 92 µM | Potency [16] > 92 µM | Potency [3] > 92 µM | Potency [4] > 92 µM | activation [13] 0.15% and 1.58% | max response [15] -6.96% and -8.43%

CC(C)C[C@H](NC(=O)[C@@H]1CCCN1C(=O)[C@@H](N)Cc1ccc(O)cc1)C(=O)NCC(N)=O (H-YPLG-NH2)
inactive: Potency [17] > 20.6 µM

FC(F)(F)c1ccc(Cl)cc1
inactive: Potency [1] > 92 µM | Potency [2] > 92 µM | Potency [16] > 92 µM | Potency [3] > 92 µM | Potency [4] > 92 µM | outcome [5] | Potency [6] | outcome [7] | outcome [8] | caspase-3 activation [9] 5.86% [at 91.7 µM, primary cells freshly taken from rat, solvent-only wells 0%, staurosporine 100%] | Potency [10] | Potency [11] | Potency [12] | activation [13] 0.0226% and 0.781% | max response [14] 1.19% and -0.788% | max response [15] 7.1% and -8.38%

O=C(Nc1ccncc1)c1c(O)c2ccccc2n(Cc2ccccc2)c1=O
inactive: Potency [17] > 20.6 µM

Cc1ccc2ccccc2c1C
inactive: Potency [1] > 92 µM | Potency [2] > 92 µM | Potency [16] > 92 µM | Potency [3] > 92 µM | Potency [4] > 92 µM | activation [13] 1.49% | max response [15] 9.36%

O=[N+]([O-])c1cc(C(F)(F)F)cc([N+](=O)[O-])c1Cl
active: Potency [2] 32.8 µM | Potency [12] 39.8 µM
inactive: Potency [1] > 92 µM | Potency [16] > 92 µM | Potency [3] > 92 µM | Potency [4] > 92 µM | outcome [5] | Potency [6] | outcome [7] | outcome [8] | caspase-3 activation [9] 6.02% [at 91.7 µM, primary cells freshly taken from rat, solvent-only wells 0%, staurosporine 100%] | Potency [10] | activation [13] 0.493% | max response [14] -4.28% | max response [15] 4.67%

Cc1ccc(O)cc1C
inactive: Potency [1] > 92 µM | Potency [2] > 92 µM | Potency [16] > 92 µM | Potency [3] > 92 µM | Potency [4] > 92 µM | max response [15] -2.94%

CN(C)c1ccc(N=O)cc1
inactive: Potency [1] > 92 µM | outcome [5] | outcome [7] | outcome [8] | caspase-3 activation [9] -9.93% | max response [14] -3.57%
active: Potency [2] 2.5 µM | Potency [16] 47.4 µM | Potency [3] 42.1 µM | Potency [4] 7.28 µM | Potency [6] 15.8 µM | Potency [10] 6.31 µM | Potency [11] 1.26 µM | Potency [12] 1.26 µM | Potency [13] 70.8 µM

[Cd+2].[Cl-].[Cl-]
active: Potency [16] 51.2 µM | Potency [6] 12.6 µM | Potency [12] 39.8 µM
inactive: Potency [3] > 92 µM | outcome [5] | outcome [7] | outcome [8] | caspase-3 activation [9] -13.6% | Potency [10] | Potency [11] | activation [13] 0.0733% | max response [14] -8.85%
